According to PubChem BioAssay (NCATS):
The other results are listed elsewhere or left out. Inconclusive results are not listed. Active and inactive are the calls of the source. Calls come from the whole dose curve.

Each compound was assayed on Hepatitis C virus NS3/4A protease (assay: Selectivity profile for inhibitors of NSP2Pro chikungunya virus (CHIKV): NS34A-HCV Counterscreen (AID 1964106; note: nearly all actives have a fitted effect of over 55% in size)). Conditions: HCV NS3/4A protease biochemical counterscreen; series mostly up to 50.9 µM; activity change, negative = inhibition: at the top concentration.
Description: PI: Natalia J. Martinez Ph.D.
National Center for Advancing Translational Sciences (NCATS),
National Institute of Health (NIH), Rockville, Maryland
Chikungunya virus (CHIKV) is a mosquito-borne RNA virus that has emerged as one of the most important global arboviral threats in the last decade. Although the first CHIKV vaccine has recently been FDA approved for use in healthy adults at increased risk, to date, there are no available antiviral drugs for CHIKV infection. CHIKV nsP2 protease plays a crucial role in the processing of the viral polypeptide precursor to release enzymes required for viral replication, thus making it a promising drug target for antiviral discovery. Here, we established a high-throughput pipeline to identify small molecule inhibitors of nsP2 proteolytic activity. The pipeline is composed of a suite of 1,536-well in vitro assays to support quantitative high-throughput (qHTS) screening campaigns. Specifically, we developed a fluorescence resonance energy transfer (FRET)-based assay using a fluorogenic peptide substrate encompassing an endogenous cleavage site and purified recombinant protease domain (nsP2pro). Using this assay, we interrogated ~37,000 small molecules, including those in drug repurposing libraries as well as chemically diverse and medicinal chemistry-friendly compounds. Hits were selected for follow-up validation against full-length nsP2 and an additional peptide. FRET-based 1,536-well assays for papain, hepatitis C virus NS3-4A, and human furin proteases were implemented to characterize compound selectivity. […] Novel compounds were identified to be potential nsP2 inhibitors and molecular docking analyses were performed to explain the binding mode of selected hits. In vitro antiviral activity was evaluated against a subset of compounds using a high-throughput CHIKV infection assay. To our knowledge, the pipeline presented here is unprecedented for CHIKV antiviral discovery research.
PROTOCOL TABLE (as described by Inglese J, Shamu CE and Guy RK. 2007)
SEQUENCE No. (e.g., 1, 2, 3, etc.); […] (e.g., Cells, Incubation, Reagent, etc.); VALUE; DESCRIPTION.
1; Enzyme; 2 uL; 1,536-well solid-bottom, black plate (Greiner Bio One).
2; Compounds; 20 nL; Echo 655 acoustic dispenser (Beckman Coulter).
3; Incubation; 15 min; room temperature in the dark.
4: Reagent; 2 uL; Ac-DE-[Lys(5-TAMRA)]-EE-[Abu-psi(COO)Ala]-S-[Lys(ECLIPSE-7)]-amide.
5; Detection; Fluorescence; time 0, ViewLux microplate reader (PerkinElmer) 525 nm excitation, 598/25 nm emission
6; Incubation; 15 min; room temperature
7; Detection; Fluorescence; time 15; ViewLux microplate reader (PerkinElmer), 525 nm excitation, 598/25 nm emission.
NOTES (numbers refer to sequence numbers above).
1. Two microliter of NS3-4A HCV enzyme solution (5 nM final concentration) in assay buffer (20 mM Tris-HCl pH 8.0, 150 mM NaCl, with 0.01% Tween 20) were dispensed into a 1,536-well solid-bottom black plate (Greiner Bio One) using the Kalypsys Pintool Station.
2. Twenty nanoliter of compounds, positive control Aprotinin (50 uM final concentration), or neutral control DMSO were transferred to the assay plates. Compounds in counter-screen assays were tested at 11 concentrations, 1:3 dilution points from 25 uM to 0.42 nM.
3. The assay plates were incubated in the dark for 15 min.
4. After incubation, 2 uL of 0.625 uM substrate (Ac-DE-[Lys(5-TAMRA)]-EE-[Abu-psi(COO)Ala]-S-[Lys(ECLIPSE-7)]-amide) in assay buffer (for NS3-4A assay) was added using the Kalypsys Pintool Station.
5-7. Plates were immediately read at time 0 then covered with stainless steel gasket lids and incubated for 15 min at room temperature in the dark. Fluorescence intensity in the assay plates were again read after incubation using the ViewLux imager equipped with Tamara fluorescence optics. The change in fluorescence intensity over the 15-min reaction period was normalized against DMSO and inhibitor controls as described below.
[…]
% is set by controls: 0 for no effect and ±100 for the full control effect; potency is the fitted concentration of half-maximal effect.

| Compound | activity change, negative = inhibition | outcome | Potency |
| --- | --- | --- | --- |
| CCOc1ccc(NC(=O)c2c(NC(=O)Cc3ccccc3)sc3c2CCCCC3)cc1 | 87% (inactive) | – | – |
| CC1=C(/C=C/C(C)=C/C=C/C(C)=C/C=C/C=C(C)/C=C/C=C(C)/C=C/C2=C(C)CCCC2(C)C)C(C)(C)CCC1 | – | inactive | – |
| O=C(O)c1cccc(-n2[nH]c(-c3ccccc3)cc2=O)c1 | 106% (inactive) | – | – |
| C=Cc1c(C)c2cc3nc(cc4[nH]c(cc5nc(cc1[nH]2)C(C)=C5CCC(=O)O)c(CCC(=O)OC)c4C)[C@@]1(C)C3=CC=C(C(=O)OC)[C@H]1C(=O)OC | – | inactive | – |
| CC(=O)N[C@@H](C(=O)O[C@H]1CCC(C)(C)[C@@H]2CCC3=C(COC3=O)[C@@]12C)C(C)C | – | inactive [at 33.5 µM] | – |
| C[C@@H]1O[C@@H](O[C@@H]2[C@@H](O)[C@H](OCCc3ccc(O)c(O)c3)O[C@H](CO[C@@H]3O[C@H](CO)[C@@H](O)[C@H](O)[C@H]3O)[C@H]2OC(=O)/C=C/c2ccc(O)c(O)c2)[C@H](O)[C@H](O)[C@H]1O | – | inactive | – |
| Cc1c(S(=O)(=O)O)oc2c1C(=O)C(=O)c1c-2ccc2c1CCCC2(C)C | – | inactive | – |
| CCOc1ccc(NC(=O)c2c(NC(=O)Cc3ccccc3)sc3c2CCC(C)C3)cc1 (stereo unspecified) | 107% (inactive) | – | – |
| COC([CH2][Hg])CNC(=O)c1ccccc1OCC(=O)O (stereo unspecified) | – | – | 1.63 µM (active) |
| Cn1nnnc1Sc1ncnc2n[nH]c(-c3cccc(S(C)(=O)=O)c3)c12 | – | – | 316 µM (active) |
| N#CSc1cc(SC#N)c(N)nc1N | – | inactive | – |
| CCC(C)C(=O)OC1C(C)C2(O)C(C=C(CO)CC3(O)C(=O)C(C)=CC32)C2C(C)(C)C12OC(=O)C(C)C (stereo unspecified) | – | inactive [at 17.2 µM] | – |
| CO[C@]1(NC(=O)CSC(F)F)C(=O)N2C(C(=O)O)=C(CSc3nnnn3CCO)CO[C@H]21 | -9.29% (inactive) | – | – |
| C=CC(=O)c1ccc2ccccc2c1 | – | inactive | – |
| CCOc1ccc(N(Cc2ccccc2)C(=O)c2nc(S(C)(=O)=O)ncc2Cl)cc1 | -14.7% (inactive) | – | – |
| C[C@@H]1C[C@@H](O)[C@@]23CO[C@]2(CO)C[C@@H](O)CC3[C@@]12CC(c1ccoc1)OC2=O (stereo partly specified) | – | – | 11.3 µM (active) |
